15 sequences from publication PMC8384837, “Expanding the binding specificity for RNA recognition by a PUF domain” can be followed below.

Where a chain is given by its changes, count along the chain named.

Holding throughout (test): yeast three-hybrid, YBZ-1, SC-Leu-His + 0.5 mM 3-AT, 4 days
Common to all, as to conditions: tags: N-Gal4 AD-HA kept; label: inside an RPR1-promoter hybrid RNA with tandem MS2 sites; ssRNA

For one assay, the target named is PUM1 PUF domain R5-KGE (Homo sapiens, UniProt Q14671 828-1176, C1007K;R1008G;Q1011E). Put shortly:
(§1)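 Pumilio-1 PUF domain libraries, randomized at the three base-contacting residues of each repeat, were co-expressed with matching RNA elements from a centromeric plasmid in strain YBZ-1, which carries a LexA–MS2 coat fusion and a HIS3 reporter. Transformants grew for four days on SC-Leu (input) or on SC-Leu-His + 0.5 mM 3-AT (selection), and the repeat regions were PCR-amplified and Illumina-sequenced. The interaction score is the log change in variant frequency from input to selection. That logarithm is base 2, with a pseudocount of 1 where a variant was absent.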

Another assay deals with PUM1 PUF domain R5-RYA (Homo sapiens, UniProt Q14671 828-1176, C1007R;R1008Y;Q1011A). The essentials:
as §1

Another assay has as its target PUM1 PUF domain R1-TGE (Homo sapiens, UniProt Q14671 828-1176, S863T;R864G;Q867E). The essentials:
as §1

The next assay has as its target PUM1 PUF domain R1-HWR (Homo sapiens, UniProt Q14671 828-1176, S863H;R864W;Q867R). The essentials: as §1
For the next assay, the target named is PUM1 PUF domain R1-YTR (Homo sapiens, UniProt Q14671 828-1176, S863Y;R864T;Q867R). The essentials: as §1
In a further assay the target is PUM1 PUF domain R2-LWA (Homo sapiens, UniProt Q14671 828-1176, N899L;Y900W;Q903A). The essentials:
as §1

Another assay concerns the target PUM1 PUF domain R3-RSP (Homo sapiens, UniProt Q14671 828-1176, C935R;R936S;Q939P). Put shortly:
as §1

A further assay concerns the target PUM1 PUF domain R8-QWC (Homo sapiens, UniProt Q14671 828-1176, N1122Q;Y1123W;Q1126C). The essentials: as §1
A further assay addresses PUM1 PUF domain R8-MFR (Homo sapiens, UniProt Q14671 828-1176, N1122M;Y1123F;Q1126R). Put shortly: as §1
The target in the next assay is PUM1 PUF domain R4-THL (Homo sapiens, UniProt Q14671 828-1176, N971T;Q975L). Put shortly:
as §1

The next assay concerns the target PUM1 PUF domain R3-PWN (Homo sapiens, UniProt Q14671 828-1176, C935P;R936W;Q939N). Put shortly:
as §1

A further assay concerns the target PUM1 PUF domain R4-RWP (Homo sapiens, UniProt Q14671 828-1176, N971R;H972W;Q975P). Put shortly:
as §1

A further assay addresses T1, PUM1 PUF domain R6-MWS (Homo sapiens, UniProt Q14671 828-1176, N1043M;Y1044W;Q1047S).
T1 sequence: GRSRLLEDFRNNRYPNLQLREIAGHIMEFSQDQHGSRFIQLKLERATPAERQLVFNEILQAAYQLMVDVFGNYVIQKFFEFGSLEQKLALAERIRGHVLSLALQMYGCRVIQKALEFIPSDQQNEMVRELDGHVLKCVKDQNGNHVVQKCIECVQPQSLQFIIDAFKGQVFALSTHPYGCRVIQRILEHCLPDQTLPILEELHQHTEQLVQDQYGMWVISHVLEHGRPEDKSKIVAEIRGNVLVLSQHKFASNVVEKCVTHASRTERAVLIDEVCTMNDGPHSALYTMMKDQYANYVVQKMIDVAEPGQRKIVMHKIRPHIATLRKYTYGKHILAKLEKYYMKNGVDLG
Put shortly:
as §1

Another assay addresses T2, PUM1 PUF domain R6-QRR (Homo sapiens, UniProt Q14671 828-1176, N1043Q;Y1044R;Q1047R).
T2 sequence: T1 sequence with M216Q, W217R, S220R
Put shortly:
as §1

For a further assay, the target named is PUM1 PUF domain R8-RYS (Homo sapiens, UniProt Q14671 828-1176, N1122R;Q1126S). The essentials:
as §1

The target in the next assay is PUM1 PUF domain R4-SRI (Homo sapiens, UniProt Q14671 828-1176, N971S;H972R;Q975I). The essentials:
as §1

The target of the next assay is T3, PUM1 PUF domain R6-IFM (Homo sapiens, UniProt Q14671 828-1176, N1043I;Y1044F;Q1047M).
T3 sequence: T1 sequence with M216I, W217F, S220M
The essentials:
as §1

The target in a further assay is T4, PUM1 PUF domain R6-CFI (Homo sapiens, UniProt Q14671 828-1176, N1043C;Y1044F;Q1047I).
T4 sequence: T1 sequence with M216C, W217F, S220I
Put shortly:
as §1

A further assay has as its target PUM1 PUF domain R7-RRQ (Homo sapiens, UniProt Q14671 828-1176, S1079R;N1080R;E1083Q). The essentials:
as §1

In the next assay the target is PUM1 PUF domain R3-RAF (Homo sapiens, UniProt Q14671 828-1176, C935R;R936A;Q939F). Put shortly: as §1

Consider “GGCUAGAACUAGUGGAUCCCCCGGCGCCCGGCGGCUCGAGCCCGGGUAAGUGUCAAUAGUCUGCAUGCCGCCGGGCGCCAUGCCUGCAGGUCGACUCUAGAAAACAUG”, for which the binding signal in the assay with PUM1 PUF domain R5-KGE is 5.15 log2 enrichment (interaction score); in the assay with PUM1 PUF domain R5-RYA, 4.95 log2 enrichment (interaction score).
As to “GGCUAGAACUAGUGGAUCCCCCGGCGCCCGGCGGCUCGAGCCCGGGUAAGUGUAAAUGGUCUGCAUGCCGCCGGGCGCCAUGCCUGCAGGUCGACUCUAGAAAACAUG”, the binding signal with PUM1 PUF domain R1-TGE is 2.92 log2 enrichment (interaction score).
Consider “GGCUAGAACUAGUGGAUCCCCCGGCGCCCGGCGGCUCGAGCCCGGGUAAGUGUAAAUUGUCUGCAUGCCGCCGGGCGCCAUGCCUGCAGGUCGACUCUAGAAAACAUG”, for which the binding signal is 3.32 log2 enrichment (interaction score) in the assay with PUM1 PUF domain R1-HWR, 3.46 log2 enrichment (interaction score) with PUM1 PUF domain R1-TGE and 6.22 log2 enrichment (interaction score) in the assay with PUM1 PUF domain R1-YTR.
Consider “GGCUAGAACUAGUGGAUCCCCCGGCGCCCGGCGGCUCGAGCCCGGGUAAGUGUAAAAAGUCUGCAUGCCGCCGGGCGCCAUGCCUGCAGGUCGACUCUAGAAAACAUG”, for which the binding signal with PUM1 PUF domain R2-LWA is 6.09 log2 enrichment (interaction score).
Take “GGCUAGAACUAGUGGAUCCCCCGGCGCCCGGCGGCUCGAGCCCGGGUAAGUGUAAGUAGUCUGCAUGCCGCCGGGCGCCAUGCCUGCAGGUCGACUCUAGAAAACAUG”: the binding signal in the assay with PUM1 PUF domain R3-RSP was 1.39 log2 enrichment (interaction score).
“GGCUAGAACUAGUGGAUCCCCCGGCGCCCGGCGGCUCGAGCCCGGGUAAGUGUAAAGAGUCUGCAUGCCGCCGGGCGCCAUGCCUGCAGGUCGACUCUAGAAAACAUG”: in the assay with PUM1 PUF domain R2-LWA, the binding signal is 2.94 log2 enrichment (interaction score).
As to “GGCUAGAACUAGUGGAUCCCCCGGCGCCCGGCGGCUCGAGCCCGGGUAAGUGUAAAUAGUCUGCAUGCCGCCGGGCGCCAUGCCUGCAGGUCGACUCUAGAAAACAUG”, the binding signal in the assay with PUM1 PUF domain R8-QWC is 3 log2 enrichment (interaction score); with PUM1 PUF domain R2-LWA, 1.62 log2 enrichment (interaction score); with PUM1 PUF domain R8-MFR, 3.78 log2 enrichment (interaction score); with PUM1 PUF domain R5-KGE it was 2.24 log2 enrichment (interaction score); in the assay with PUM1 PUF domain R4-THL it was 4.66 log2 enrichment (interaction score); with PUM1 PUF domain R5-RYA, 1.12 log2 enrichment (interaction score). For the same sequence, the binding signal was 2.55 log2 enrichment (interaction score) with PUM1 PUF domain R3-PWN; 5.93 log2 enrichment (interaction score) with PUM1 PUF domain R4-RWP; 5.31 log2 enrichment (interaction score) with PUM1 PUF domain R6-MWS; 6.35 log2 enrichment (interaction score) with PUM1 PUF domain R6-QRR; 4.4 log2 enrichment (interaction score) with PUM1 PUF domain R8-RYS; 3.08 log2 enrichment (interaction score) with PUM1 PUF domain R4-SRI.
Consider “GGCUAGAACUAGUGGAUCCCCCGGCGCCCGGCGGCUCGAGCCCGGGUAAGUGAAAAUAGUCUGCAUGCCGCCGGGCGCCAUGCCUGCAGGUCGACUCUAGAAAACAUG”, for which the binding signal with PUM1 PUF domain R6-IFM was 6.96 log2 enrichment (interaction score); with PUM1 PUF domain R6-MWS, 2.78 log2 enrichment (interaction score); with PUM1 PUF domain R6-CFI, 5.68 log2 enrichment (interaction score).
For “GGCUAGAACUAGUGGAUCCCCCGGCGCCCGGCGGCUCGAGCCCGGGUAAGUGUAAAUCGUCUGCAUGCCGCCGGGCGCCAUGCCUGCAGGUCGACUCUAGAAAACAUG”, the values for the binding signal with PUM1 PUF domain R1-HWR and with PUM1 PUF domain R1-YTR were 5.91 log2 enrichment (interaction score) and 6.08 log2 enrichment (interaction score), respectively.
“GGCUAGAACUAGUGGAUCCCCCGGCGCCCGGCGGCUCGAGCCCGGGUAAGCGUAAAUAGUCUGCAUGCCGCCGGGCGCCAUGCCUGCAGGUCGACUCUAGAAAACAUG”: the binding signal with PUM1 PUF domain R8-QWC was 2.08 log2 enrichment (interaction score); in the assay with PUM1 PUF domain R8-MFR, 5.35 log2 enrichment (interaction score); with PUM1 PUF domain R8-RYS, 6.43 log2 enrichment (interaction score).
For “GGCUAGAACUAGUGGAUCCCCCGGCGCCCGGCGGCUCGAGCCCGGGUAAGUUUAAAUAGUCUGCAUGCCGCCGGGCGCCAUGCCUGCAGGUCGACUCUAGAAAACAUG”, the binding signal with PUM1 PUF domain R7-RRQ was 5.4 log2 enrichment (interaction score).
As to “GGCUAGAACUAGUGGAUCCCCCGGCGCCCGGCGGCUCGAGCCCGGGUAAGUGCAAAUAGUCUGCAUGCCGCCGGGCGCCAUGCCUGCAGGUCGACUCUAGAAAACAUG”, the binding signal in the assay with PUM1 PUF domain R6-QRR was 5.8 log2 enrichment (interaction score).
Regarding “GGCUAGAACUAGUGGAUCCCCCGGCGCCCGGCGGCUCGAGCCCGGGUAAGUGUUAAUAGUCUGCAUGCCGCCGGGCGCCAUGCCUGCAGGUCGACUCUAGAAAACAUG”, the binding signal with PUM1 PUF domain R5-RYA was 4.8 log2 enrichment (interaction score).
In the case of “GGCUAGAACUAGUGGAUCCCCCGGCGCCCGGCGGCUCGAGCCCGGGUAAGUGUAUAUAGUCUGCAUGCCGCCGGGCGCCAUGCCUGCAGGUCGACUCUAGAAAACAUG”, the binding signal with PUM1 PUF domain R4-SRI is 1.38 log2 enrichment (interaction score).
In the case of “GGCUAGAACUAGUGGAUCCCCCGGCGCCCGGCGGCUCGAGCCCGGGUAAGUGUAAUUAGUCUGCAUGCCGCCGGGCGCCAUGCCUGCAGGUCGACUCUAGAAAACAUG”, the binding signal is 3.3 log2 enrichment (interaction score) with PUM1 PUF domain R3-RAF and 4.96 log2 enrichment (interaction score) with PUM1 PUF domain R3-RSP.
